High-throughput results (PubChem)
A selection: hits, their analogues and other compounds. The true share with any hit is near 16%.
TDP1 cell noCPT: qHTS for Inhibitors of human tyrosyl-DNA phosphodiesterase 1 (TDP1): qHTS in cells in absence of CPT; DT40 Tdp1-/- hTDP1 cells, no CPT, ATP luminescence, 48 h; Potency, µM (series often up to 46.2 µM), without a hit: at the highest dose activity change, negative = growth inhibition, hits mostly inhibitors; 15% of 420,000 active; AID 686978, 2013; also: potency is read from the fitted curve at half-maximal effect; % is scaled to controls: 0 for no effect and ±100 for the full control effect; nearly all actives have a fitted effect of over 55% in size
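Readout: luminescence from CellTiter-Glo after 30 min in the dark at RT. Cells: DT40 Tdp1-/- with stable hTDP1, 400/well. Exposure: compounds alone, ≥48 hr, 37 °C.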
DT40 TDP1 CPT: qHTS for Inhibitors of human tyrosyl-DNA phosphodiesterase 1 (TDP1): qHTS in cells in presence of CPT | 12% of 420,000 active | Potency, µM (series often up to 46.2 µM), inactives show top-dose activity change, negative = growth inhibition, usual class: inhibitors | chicken DT40 Tdp1-/-;hTDP1 cells + 20 nM CPT, ATP luminescence, 48 h; also: potency is read from the fitted curve at half-maximal effect; % is scaled to controls: 0 for no effect and ±100 for the full control effect; nearly all actives have a fitted effect of over 55% in size
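Chicken DT40 Tdp1-/- cells stably complemented with human TDP1 were seeded at 400 cells/well in medium containing 20 nM camptothecin, exposed to pin-transferred compounds, and grown at 37 °C for at least 48 hr. Viability was read as ATP luminescence.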
uPA surface inh: qHTS for Inhibitors of Cell Surface uPA Generation. cell surface uPA generation assay, qHTS. Potency, µM (top dose mostly 38.3 µM), inactives show at the highest dose activity change, negative = inhibition, most hits filed as inhibitors. 0.31% of 330,000 active; active = well fitted inhibition curve with a large enough effect; inconclusive = small, poorly fitted or top-dose-only effect; inactive = no such curve, though single readings can be large or run the other way; tested in mouse RAW 264.7 cells; also: potency is read from the fitted curve at half-maximal effect; % is scaled to controls: 0 for no effect and ±100 for the full control effect; nearly all actives have a fitted effect of over 55% in size
miR-21 reporter: qHTS Assay for Modulators of miRNAs and/orActivators of miR-21. Potency, µM (titrated, usually from 38.3 µM), for the others: top-dose activity change, positive = activation, usual class: activators. HeLa miR-21 FLuc reporter, luciferase, 48 h. 340,000 tested, under 10 active. AID 2288, 2010;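 also: % of control where 0% means no effect; miR-21 action dims this reporter so a rising signal means less miR-21 action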
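HeLa miR-21-FLuc reporter line, endogenous miR-21; 2000 cells/well in DMEM/10% FBS; compound titration up to ~40uM final, 48 h, 37 degree Celsius; luciferase detection reagent, 15 min lysis, CCD luminescence.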
TDP1 inh: qHTS Assay for Inhibitors of Tyrosyl-DNA Phosphodiesterase (TDP1); Tyrosyl-DNA phosphodiesterase 1 (Homo sapiens), Q9NUW8; recombinant TDP1, AlphaScreen DNA substrate cleavage; Potency, µM (titrated, usually from 130 µM), for inactives: at the top dose activity change, negative = inhibition, hits mostly inhibitors; 0.28% of 350,000 active; AID 485290, 2010; also: potency is read from the fitted curve at half-maximal effect; % is scaled to controls: 0 for no effect and ±100 for the full control effect; nearly all actives have a fitted effect of over 40% in size
Target sequence (Q9NUW8 whole entry, looked up): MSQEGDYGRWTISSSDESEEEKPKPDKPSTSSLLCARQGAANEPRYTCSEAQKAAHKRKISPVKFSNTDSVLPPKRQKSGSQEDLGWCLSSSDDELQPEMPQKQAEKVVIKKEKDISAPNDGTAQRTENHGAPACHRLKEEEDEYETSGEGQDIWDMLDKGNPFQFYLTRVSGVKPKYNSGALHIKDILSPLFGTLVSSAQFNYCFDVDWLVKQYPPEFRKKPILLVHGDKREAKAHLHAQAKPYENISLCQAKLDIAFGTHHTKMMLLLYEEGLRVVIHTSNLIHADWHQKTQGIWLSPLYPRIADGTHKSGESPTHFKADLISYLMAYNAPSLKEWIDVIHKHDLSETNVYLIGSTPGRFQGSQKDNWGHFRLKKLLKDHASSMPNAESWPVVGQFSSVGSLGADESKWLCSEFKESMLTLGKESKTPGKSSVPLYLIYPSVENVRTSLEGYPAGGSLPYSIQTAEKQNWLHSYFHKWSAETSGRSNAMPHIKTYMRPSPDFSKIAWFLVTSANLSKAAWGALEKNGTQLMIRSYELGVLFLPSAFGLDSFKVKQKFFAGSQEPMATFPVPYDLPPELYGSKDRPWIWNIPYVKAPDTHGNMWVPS
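Tdp1 1 nM final; 15 min RT w/ cpd; substrate 15 nM, 5 min; beads 10 ug/ml, 10 min; AlphaScreen read. Neg ctrl: no enzyme.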
Starred values were filed as active, the others as inactive; ? = inconclusive; · = no result given; [ ] = dose if it differs, or a comment. Unless noted, calls follow the shape of the dose curve; as a rule, active = well fitted curve in the direction sought with a large enough effect; inconclusive = small, poorly fitted or top-dose-only effect, or another doubt; inactive = no such curve, though single readings can be large; an effect the other way counts as inactive or inconclusive.

SMILES	TDP1 cell noCPT	DT40 TDP1 CPT	uPA surface inh	miR-21 reporter	TDP1 inh
CCN(CC)CCNc1ncnc2c1[nH]c1ccc(OC)cc12	·	·	·	-2.3%	3.9%
Cc1cccc(OCCCCn2c(CO)nc3ccccc32)c1	?	?	20.2%	15.8%	·
Cc1cc(C(C)(C)C)cc(C)c1Cn1c2[n+](c3ccc(C(F)(F)F)cc31)CCCCC2	1.84µM*	2.06µM*	-17.5%	?	5.1%
COc1cc(/C=C2\COC/C(=C\c3ccc(O)c(OC)c3)C2=O)ccc1O	3.26µM*	3.26µM*	-14.8%	?	8.6%
CCC(C)C(NS(=O)(=O)c1ccc(C)cc1)C(=O)N1CCOCCOCCOCC1 (stereo not given)	6.5%	?	-1.9%	3.6%	·
O=C(Nc1ccccn1)C1CCN(S(=O)(=O)c2ccc3ccccc3c2)CC1	-8.8%	-21.5%	7.1%	·	2.5%
CC1CC(C)CN(C(=O)CSc2nnc(-c3ccc(Cl)cc3)o2)C1 (stereo not given)	18.4µM*	?	3.2%	3.3%	4.9%
CC(=C/c1ccccc1)/C=N/NC(=O)c1cnccn1	-1.4%	-21.5%	-8.8%	-43.2%	0.7%
CCOCCCNC(=S)N1CCCN(c2nc3cc(C)cc(C)c3cc2C#N)CC1	20.6µM*	18.4µM*	2.3%	-0.1%	-8.4%
O=C(NCC1CCCO1)C(c1cccs1)N(Cc1ccccc1)C(=O)c1ccc(-c2ccccc2)[nH]1 (stereo not given)	20.6µM*	?	1.8%	15.1%	0.0%
Cc1[nH]n(-c2ccccc2)c(=O)c1/C=N/Nc1nncc(-c2ccccc2)n1	1.03µM*	1.03µM*	?	10.3%	11.3%
COc1ccc(NC(=O)Nc2ccc(C(=O)N3CCOCC3)cc2)cc1	-5.7%	-2.7%	3.1%	-1.8%	1.1%
CN(C)Cc1c(O)ccc2cc(-c3nc4ccccc4n3C)c(=O)oc12	3.7%	-1.8%	0.2%	-56.5%	3.0%
Cc1oc(-c2cccc(Cl)c2)nc1CN1CCCC(C(=O)NCCc2ccc(Cl)cc2)C1 (stereo not given)	?	?	·	-0.1%	5.8%
COc1cc(/C=N/NC(=O)c2ccoc2C)ccc1O	16.1%	14.3%	-0.1%	-54.5%	1.9%
C/C=C1\CC2C=CC1C2 (stereo not given)	·	·	·	·	13.8%
COc1cc(/C=N/NC(=S)NCc2ccco2)cc(OC)c1OC	?	16.4µM*	3.0%	-4.3%	0.0%
CCOC(=O)C1=C(N)Oc2cc(O)ccc2C1c1cccc([N+](=O)[O-])c1 (stereo not given)	16.4µM*	?	-9.4%	21.4%	0.0%
O=C(Nc1nc2c(F)cc(F)cc2s1)c1ccccn1	0.731µM*	0.651µM*	-12.9%	22.3%	6.0%
C=CCn1c(SCc2nc3ccccc3c(=O)[nH]2)nc2ccccc2c1=O	?	?	9.3%	3.5%	7.0%
CCCNC(=O)C1(C)CCCN(Cc2cc(-c3ccccc3)n(C)n2)C1 (stereo not given)	?	16.4µM*	·	·	·
N#Cc1ccc(-c2nc3ccc(Br)cn3c2Cc2ccccc2)cc1	9.2µM*	11.6µM*	·	·	·
CC1(c2ccc3ccccc3c2)NC(=O)N(CC(=O)N2CCN(Cc3ccc(C#N)cc3)CC2)C1=O (stereo not given)	2.06µM*	3.26µM*	?	·	2.3%
CC(C)c1ccccc1OCC(O)CN1CCN(S(=O)(=O)c2ccc([N+](=O)[O-])cc2)CC1 (stereo not given)	8.2µM*	?	-11.8%	24.1%	·
Cc1ccc(CNC(=O)C(=O)NCC(c2cccs2)S(=O)(=O)c2cccs2)cc1 (stereo not given)	-11.2%	?	·	9.6%	5.2%
Cc1cccn2c(=O)nc(SCC(=O)c3ccc(Cl)cc3)nc12	?	-3.6%	-9.5%	·	·
Cc1nc2ccc(NC(=O)c3ccc(Cl)c(S(=O)(=O)N(C)c4ccccc4)c3)cc2s1	3.26µM*	13µM*	-13.3%	?	8.0%
CN1CCN(c2ccc(Nc3c4ccccc4nc4ccccc34)cc2)CC1	·	·	·	·	20.7%
